Screens from PubChem BioAssay.
Compounds with a hit are over-represented: about 0.9% of the library has one in this group of screens.
SNCA viab count = reduces viability of HEK-293 SNCA reporter cells; Potency, µM (highest dose often 57.1 µM), most hits filed as cytotoxic; AID 1671193; HEK-293-SNCA-luc viability, GF-AFC fluorescence, 24 h; 0.12% of 150,000 active; note: nearly all actives have a fitted effect of over 30% in size
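Cytotoxicity counterscreen: after 24 h compound treatment of genome-edited SNCA-luciferase HEK-293 cells, live-cell protease substrate GF-AFC read by fluorescence after 30 min; activity scaled between DMSO (0%) and medium-only (-100%), curves Hill-fitted.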
IP6K1 inh = blocks human inositol hexakisphosphate kinase 1 | Q92551 | IP6K1 kinase, ADP-Glo luminescence, 2 h; active compounds read low | activity change, % (series mostly up to about 58 µM) | 0.81% of 140,000 active | AID 1645851; in the data active = activity change below about -25%
Target sequence (Q92551 whole entry, looked up): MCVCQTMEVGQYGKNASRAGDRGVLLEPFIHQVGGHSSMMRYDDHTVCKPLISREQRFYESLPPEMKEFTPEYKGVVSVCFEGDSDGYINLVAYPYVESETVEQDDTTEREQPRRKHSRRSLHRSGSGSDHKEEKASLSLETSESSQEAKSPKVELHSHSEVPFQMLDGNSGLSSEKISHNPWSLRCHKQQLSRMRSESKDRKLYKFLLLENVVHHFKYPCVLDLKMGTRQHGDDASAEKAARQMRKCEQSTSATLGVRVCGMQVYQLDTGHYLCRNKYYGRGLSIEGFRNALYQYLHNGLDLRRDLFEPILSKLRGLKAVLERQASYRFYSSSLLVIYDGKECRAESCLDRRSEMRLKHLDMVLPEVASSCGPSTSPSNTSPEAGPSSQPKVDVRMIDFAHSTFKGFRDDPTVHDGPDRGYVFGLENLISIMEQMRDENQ
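ADP-Glo luminescence measures ADP made by human IP6K1 during a 2 h RT reaction with ATP/IP6 (mix at 1.3 mM/130 uM); top library doses 57.5 and 19.1 uM final.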
SNCA expr inhib = reduces expression of the alpha-synuclein gene; HEK-293 SNCA-luciferase knock-in, luminescence, 24 h; Potency, µM (doses to about 57.2 µM), actives largely listed as inhibitors; 0.17% of 140,000 active; note: nearly all actives have a fitted effect of over 45% in size
GPT2 inh = GPT2 alanine aminotransferase inhibition | Q8TD30 | Recombinant GPT2, coupled pyruvate oxidase/HRP Amplex Red fluorescence | Potency, µM (top dose mostly 57.7 µM), most hits filed as inhibitors | 0.25% of 100,000 active | AID 1671188; note: nearly all actives have a fitted effect of over 60% in size
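Inhibition is scored from Amplex Red fluorescence generated when pyruvate oxidase and HRP act on pyruvate released by GPT2. Reactions contain 10ng/uL enzyme, 250uM a-KG and 2mM L-alanine and run 30 min at room temperature.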
IP6K1 inh cnf = human IP6K1 inhibition, confirmatory; shares compounds with IP6K1 inh; recombinant IP6K1 kinase, ADP-Glo luminescence, 2 h; Potency, µM (titrated, usually from 49 µM), actives largely listed as inhibitors; 13% of 1,200 active; note: nearly all actives have a fitted effect of over 65% in size
GPT2 inh cnf = confirmation of human GPT2 inhibitors; AID 1671187; shares compounds with GPT2 inh; 90% of 95 active; Potency, µM, usual class: inhibitors; GPT2 enzyme, coupled Amplex Red pyruvate fluorescence
Of the large screens only hits and unclear results are named; the others gave an inactive call (follow-up assays come after a bar, where shown); ! = not confirmed by another sample. Unless noted, calls come from the whole dose curve; as a rule, active = well fitted curve in the direction sought with a large enough effect; inconclusive = small, poorly fitted or top-dose-only effect, or another doubt; inactive = no such curve, though single readings can be large; an effect the other way counts as inactive or inconclusive.

C=C1[C@@H](C)[C@H]2[C@H](Cc3ccccc3)NC(=O)[C@]23OC(=O)/C=C/C(=O)CCC[C@@H](C)C/C=C/[C@H]3[C@@H]1O	SNCA viab count 12µM (no result: SNCA expr inhib)
Oc1ccc2[nH]cc(CCCCN3CC=C(c4ccccc4)CC3)c2c1	GPT2 inh 3.5µM | GPT2 inh cnf 7.7
COc1ccccc1-c1cc([C@H]2CN3CC[C@H]2C[C@@H]3COC(=O)NC2CCCCC2)nc(C)n1	SNCA expr inhib inconclusive
CNc1ccc2oc(C[C@H]3O[C@@]4(CC[C@H]3C)O[C@H]([C@H](C)C(=O)c3ccc[nH]3)[C@H](C)C[C@H]4C)nc2c1C(=O)O	SNCA viab count inconclusive, SNCA expr inhib 28µM, GPT2 inh inconclusive (no result: IP6K1 inh)
Cc1nc(-c2ccccc2Br)cc([C@H]2CN3CC[C@H]2C[C@@H]3CNC(=O)Nc2cccc(C#N)c2)n1	SNCA viab count inconclusive
O=C1OC(c2ccc(O)c(S(=O)(=O)O)c2)(c2ccc(O)c(S(=O)(=O)O)c2)c2c(Br)c(Br)c(Br)c(Br)c21	IP6K1 inh -65 | IP6K1 inh cnf 21µM
COc1ccc([C@@H]2CN(C(=O)Nc3ccc(C)cc3)[C@@H]3C4CCN(CC4)[C@@H]32)cc1	none
CC[C@]1(O)CC[C@H]2[C@@H]3CCC4=CCCC[C@@H]4[C@H]3CC[C@@]21C	IP6K1 inh -28 | IP6K1 inh cnf inconclusive
CC[C@H]1C[C@H]2[C@@H]3CCC4=CC(=O)CC[C@@H]4[C@H]3CC[C@]2(C)[C@H]1O	none
COc1cc2c(cc1Oc1ccccc1)NC(=O)C21CCN(c2nc(C)cnc2C)CC1	SNCA viab count inconclusive, IP6K1 inh -32, SNCA expr inhib inconclusive | IP6K1 inh cnf inconclusive
CC(C)NC(=O)OC[C@H]1C[C@@H]2CCN1C[C@@H]2c1cc(C2CCCC2)nc(-c2ccncc2)n1	SNCA expr inhib inconclusive
Cc1cccc(OCC(=O)N2CCN(Cc3cc(=O)n4nc(-c5ccccc5Cl)sc4n3)CC2)c1	IP6K1 inh -30 (no result: GPT2 inh) | IP6K1 inh cnf inactive
CC[C@H]1CN2CC[C@H]1C[C@@H]2COC(=O)Nc1ccc(C(C)(C)C)cc1	none
N[C@@H](Cc1ccc(Oc2cc(I)c(O)c(I)c2)c(I)c1)C(=O)O	IP6K1 inh -54 | IP6K1 inh cnf inconclusive
Cc1ccc(-c2ccccc2CN2CCN(C(=O)Cc3ccccn3)CC2)cc1Cl	SNCA expr inhib inconclusive
CN(C(=O)C(c1ccccc1)c1ccccc1)[C@H](CN1CC[C@H](O)C1)c1ccccc1	none (no result: SNCA expr inhib)
CCOC(=O)[C@H]1CN(C(=O)OCc2ccccc2)[C@]2(C)C(=O)N(CC3CC3)c3ccccc3[C@H]12	none
O=C(Cc1ccc(F)cc1)N1CCN(CCn2nc3n(c2=O)CCCC3)CC1	none (no result: SNCA viab count, SNCA expr inhib, GPT2 inh)
Cn1nc(-c2ccccc2)cc1[C@H]1CN2CC[C@H]1C[C@@H]2CNC(=O)Nc1ccccc1	none
O=C1c2ccccc2C(=O)C1C(=O)C(c1ccccc1)c1ccccc1	IP6K1 inh -28, GPT2 inh inconclusive | IP6K1 inh cnf inconclusive
CCCCCC(=O)N1C[C@H](C(=O)OCC)[C@H]2c3ccccc3N(CC3CC3)C(=O)[C@]21C	SNCA expr inhib inconclusive
CCOC(=O)[C@H]1CN(C(=O)CC2CCCC2)[C@]2(C)C(=O)N(CC3CC3)c3ccccc3[C@H]12	SNCA expr inhib inconclusive, GPT2 inh inconclusive
COc1cc2c(cc1OCc1ccccc1)N(C(=O)c1cc3ccccc3n1C)CC21CCN(C)CC1	SNCA viab count inconclusive, SNCA expr inhib inconclusive
Cc1ccc([N+](=O)[O-])[c]2c1[O][Hg]2	SNCA viab count inconclusive, IP6K1 inh -83, SNCA expr inhib inconclusive | IP6K1 inh cnf 1µM
C=C1[C@@H](C)C2[C@H](Cc3ccccc3)NC(=O)[C@@]23C(/C=C/C[C@H](C)C[C@@](C)(O)/C=C/[C@@H]3OC(C)=O)[C@@H]1O (some centres undefined)	none (no result: SNCA expr inhib)
COc1ccc(CC(=O)N2CCCN(CCn3nc4n(c3=O)CCCC4)CC2)cc1	none (no result: SNCA viab count, SNCA expr inhib, GPT2 inh)
CNc1ccc2oc(C[C@H]3O[C@@]4(CC[C@H]3C)O[C@H](C(C)C(=O)c3ccc[nH]3)[C@H](C)C[C@H]4C)nc2c1C(=O)O (some centres undefined)	SNCA viab count 9.5µM, GPT2 inh inconclusive (no result: SNCA expr inhib)
CN1CCN(C(=O)Cc2c[nH]c3ncc(-c4ccc5c(c4)OCO5)cc23)CC1	IP6K1 inh -27 | IP6K1 inh cnf inconclusive
COc1ccc([C@@H]2CN(C(=O)Cc3nonc3C)[C@@H]3C4CCN(CC4)[C@@H]32)cc1	IP6K1 inh -38 | IP6K1 inh cnf inactive
CCOC(=O)[C@H]1CN(C(=O)NC2CCCC2)[C@]2(C)C(=O)N(CC3CC3)c3ccccc3[C@H]12	none
COc1cc2c(cc1Oc1ccccc1)NC(=O)C21CCN(c2ncccn2)CC1	none
CNC(=O)Oc1cccc2ccccc12	GPT2 inh 8.9µM
COc1ccc2c(c1OC)CN1CCc3cc4c(cc3C1C2)OCO4 (centres undefined)	SNCA viab count inconclusive, SNCA expr inhib 3µM!
c1ccc2c(c1)OCC(C1=NCCN1)O2 (centres undefined)	SNCA viab count inconclusive, IP6K1 inh -44, GPT2 inh inconclusive | IP6K1 inh cnf inactive
COc1cc2c(cc1OCC1CC1)NC(=O)C21CCN(C(=O)c2cccnc2)CC1	IP6K1 inh -25 | IP6K1 inh cnf inactive
CN(C[C@H]1CN2CC[C@H]1C[C@@H]2CNC(=S)NCc1ccco1)c1ccccc1	SNCA expr inhib inconclusive
COc1ccc2c(c[n+](C)c3c4cc5c(cc4ccc23)OCO5)c1OC	SNCA viab count inconclusive, SNCA expr inhib inconclusive, GPT2 inh 10µM! (no result: IP6K1 inh) | IP6K1 inh cnf inconclusive
COc1cc2c(cc1OCC1CC1)NC(=O)C21CCN(c2nc(C)cc(C)n2)CC1	IP6K1 inh -25, SNCA expr inhib inconclusive | IP6K1 inh cnf inactive
